Values joined by “and” are separate entries in the source; they are usually repeats but may differ in a detail not shown here. Equal entries are not always repeated. The campaign covered roughly 5,500 compounds. About 2,000 (36%) were called active. Another 18% or so got no clear call; they are omitted. Rule as the data show it: active = normalized growth mostly below about 0.91 (no sharp cut-off); inconclusive = no clear call, values can overlap the other calls; inactive = mostly above about 0.92. Some of the results follow.
Experiment: chemical genetic growth profiling, strain panel (AID 1159580);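 also: tested at 20 µM; growth read once vehicle control cultures reached saturation at 30 °C; 1 = growth at the plate median or of vehicle wells; lower values mean less growth of the strain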
Conditions: S. cerevisiae deletion strains, growth OD

Measured: normalized growth

C[C@H]1c2cccc(O)c2C(O)=C2C(=O)[C@]3(O)C(O)=C(C(N)=O)C(=O)[C@@H](N(C)C)[C@@H]3[C@@H](O)[C@@H]21
active: locus YGL248W, strain PDE1, active compounds read low 0.854 | strain wtn01, active compounds read low 0.891
inactive: locus YAL021C, strain ccr4, active compounds read low 0.991 | locus YAL026C, strain drs2, active compounds read low 0.978 | locus YAL030W, strain snc1, active compounds read low 0.976 | locus YBL061C, strain skt5, active compounds read low 0.995 | locus YBR009C, strain hhf1, active compounds read low 0.958 | locus YBR021W, strain FUR4, active compounds read low 0.884 | locus YBR023C, strain chs3, active compounds read low 0.987 | locus YBR171W, strain sec66, active compounds read low 0.956 | locus YBR229C, strain ROT2, active compounds read low 1 | locus YBR231C, strain swc5, active compounds read low 0.979 | locus YBR279W, strain paf1, active compounds read low 0.988 | locus YCL011C, strain gbp2, active compounds read low 0.971 | locus YCL016C, strain dcc1, active compounds read low 1.02 | locus YCL029C, strain bik1, active compounds read low 0.953 | locus YCL069W, strain vba3, active compounds read low 0.956 | locus YCR088W, strain abp1, active compounds read low 0.985 | locus YDL005C, strain med2, active compounds read low 0.998 | locus YDL035C, strain GPR1, active compounds read low 0.963 | locus YDL040C, strain nat1, active compounds read low 0.975 | locus YDL074C, strain BRE1, active compounds read low 0.963 | locus YDL101C, strain DUN1, active compounds read low 0.984 | locus YDL185W, strain tfp1, active compounds read low 0.954 | locus YDL192W, strain arf1, active compounds read low 0.966 | locus YDR001C, strain nth1, active compounds read low 0.984 | locus YDR069C, strain doa4, active compounds read low 0.973 | locus YDR101C, strain arx1, active compounds read low 1.01 | locus YDR137W, strain rgp1, active compounds read low 0.962 | locus YDR159W, strain sac3, active compounds read low 0.951 | locus YDR162C, strain NBP2, active compounds read low 0.978 | locus YDR195W, strain ref2 0.979 | locus YDR297W, strain sur2, active compounds read low 0.991 | locus YDR318W, strain mcm21, active compounds read low 0.961 | locus YDR334W, strain swr1, active compounds read low 0.944 | locus YDR335W, strain msn5, active compounds read low 0.988 | locus YDR388W, active compounds read low 0.98 | locus YDR392W, strain spt3, active compounds read low 0.911 | locus YDR502C, strain sam2, active compounds read low 0.979 | locus YEL003W, strain gim4, active compounds read low 0.978 | locus YEL037C, strain rad23, active compounds read low 0.975 | locus YEL061C, strain CIN8 (second series), active compounds read low 0.971 | locus YEL061C, strain CIN8, active compounds read low 0.984 | locus YER015W, strain faa2, active compounds read low 0.977 | locus YER016W, strain bim1, active compounds read low 1.01 | locus YER110C, active compounds read low 0.965 | locus YER111C, strain swi4, active compounds read low 0.995 | locus YER155C, strain BEM2 (second series), active compounds read low 0.886 | locus YER155C, strain BEM2, active compounds read low 1.01 | locus YER167W, strain BCK2, active compounds read low 0.994 | locus YFR010W, strain ubp6, active compounds read low 0.955 | locus YGL078C, strain dbp3, active compounds read low 0.968 | locus YGL086W, strain mad1, active compounds read low 0.992 | locus YGL167C, strain pmr1, active compounds read low 0.965 | locus YGL173C, strain kem1, active compounds read low 0.975 | locus YGL227W, strain vid30, active compounds read low 0.987 | locus YGL240W, strain doc1, active compounds read low 0.96 | locus YGL253W, strain hxk2, active compounds read low 0.988 | locus YGR135W, strain pre9, active compounds read low 0.923 | locus YGR229C, strain SMI1, active compounds read low 0.983 | locus YGR252W, strain gcn5, active compounds read low 0.93 | locus YHR013C, strain ard1, active compounds read low 1.05 | locus YHR027C, strain rpn1, active compounds read low 0.98 | locus YHR030C, strain SLT2, active compounds read low 0.996 and 1.03 | locus YHR079C, strain IRE1 (second series), active compounds read low 0.978 | locus YHR079C, strain IRE1, active compounds read low 1.03 | locus YHR094C, strain hxt1, active compounds read low 0.987 | locus YHR129C, strain ARP1, active compounds read low 0.994 | locus YHR142W, strain chs7, active compounds read low 0.998 | locus YHR200W, strain rpn10, active compounds read low 0.97 | locus YIL066C, strain RNR3, active compounds read low 0.974 | locus YIL073C, strain SPO22, active compounds read low 0.751 | locus YIL125W, strain kgd1, active compounds read low 0.983 | locus YIR030C, strain dcg1, active compounds read low 0.961 | locus YJL092W, strain hpr5, active compounds read low 0.991 | locus YJL095W, strain BCK1 (second series), active compounds read low 0.979 | locus YJL095W, strain BCK1, active compounds read low 0.929 and 1.03 | locus YJL115W, strain asf1, active compounds read low 0.963 | locus YJL129C, strain trk1, active compounds read low 0.991 | locus YJL134W, strain LCB3, active compounds read low 1 | locus YJL154C, strain vps35, active compounds read low 0.983 | locus YJL164C, strain tpk1, active compounds read low 0.976 | locus YJL166W, strain qcr8, active compounds read low 0.944 | locus YJL168C, strain set2, active compounds read low 0.985 | locus YJL187C, strain SWE1 (second series), active compounds read low 0.97 | locus YJR043C, strain POL32, active compounds read low 0.958 | locus YJR066W, strain TOR1, active compounds read low 0.928 | locus YKL009W, strain mrt4, active compounds read low 0.967 | locus YKL068W, active compounds read low 0.986 | locus YKL085W, strain MDH1 (second series), active compounds read low 0.972 | locus YKL085W, strain MDH1, active compounds read low 0.972 | locus YKL160W, strain elf1, active compounds read low 0.992 | locus YKL190W, strain CNB1, active compounds read low 0.988 | locus YKR001C, strain vps1, active compounds read low 0.942 | locus YKR026C, strain gcn3, active compounds read low 0.972 | locus YKR091W, strain srl3, active compounds read low 0.985 | locus YLL001W, strain dnm1, active compounds read low 0.974 | locus YLL026W, active compounds read low 0.991 | locus YLL041C, strain sdh2, active compounds read low 0.973 | locus YLR027C, strain aat2, active compounds read low 0.998 | locus YLR039C, strain RIC1, active compounds read low 0.971 | locus YLR058C, strain SHM2, active compounds read low 0.976 | locus YLR102C, strain apc9, active compounds read low 0.968 | locus YLR113W, strain HOG1, active compounds read low 1.08 | locus YLR221C, strain rsa3, active compounds read low 0.962 | locus YLR258W, strain gsy2, active compounds read low 0.978 | locus YLR262C, strain YPT6 (second series), active compounds read low 0.936 | locus YLR262C, strain YPT6, active compounds read low 0.967 | locus YLR268W, strain sec22, active compounds read low 0.955 | locus YLR320W, strain mms22, active compounds read low 0.944 | locus YLR330W, strain CHS5, active compounds read low 0.979 | locus YLR342W, strain FKS1 (second series), active compounds read low 0.859 | locus YLR342W, strain FKS1, active compounds read low 0.977 | locus YLR357W, strain rsc2, active compounds read low 0.911 | locus YLR370C, strain arc18, active compounds read low 0.982 | locus YLR371W, strain rom2, active compounds read low 0.963 | locus YLR384C, strain iki3, active compounds read low 1 | locus YLR418C, strain cdc73, active compounds read low 0.91 | locus YML016C, strain PPZ1, active compounds read low 0.979 | locus YML032C, strain rad52, active compounds read low 0.984 | locus YML120C, strain ndi1, active compounds read low 0.97 | locus YML124C, strain tub3, active compounds read low 0.993 | locus YMR058W, strain fet3, active compounds read low 0.947 | locus YMR078C, strain ctf18, active compounds read low 0.963 | locus YMR125W, strain sto1, active compounds read low 0.958 | locus YMR129W, active compounds read low 0.989 | locus YMR205C, strain PFK2, active compounds read low 0.992 | locus YMR223W, strain ubp8, active compounds read low 0.922 | locus YMR231W, strain pep5, active compounds read low 0.989 | locus YMR307W, strain GAS1, active compounds read low 1.08 | locus YNL067W, strain RPL9B, active compounds read low 0.939 | locus YNL071W, strain lat1, active compounds read low 0.975 | locus YNL183C, strain NPR1, active compounds read low 0.987 | locus YNL209W, strain ssb2, active compounds read low 0.985 | locus YNL233W, strain BNI4, active compounds read low 0.939 | locus YNL248C, strain rpa49, active compounds read low 0.95 | locus YNL250W, strain rad50, active compounds read low 0.966 | locus YNL271C, strain bni1, active compounds read low 0.981 | locus YNL298W, strain CLA4, active compounds read low 0.969 | locus YNL307C, strain MCK1, active compounds read low 0.973 | locus YNL322C, strain KRE1 (second series), active compounds read low 0.969 | locus YNL322C, strain KRE1, active compounds read low 0.991 | locus YNR049C, strain mso1, active compounds read low 0.984 | locus YNR052C, strain pop2, active compounds read low 0.979 | locus YOL012C, strain htz1 1.14 | locus YOL147C, strain pex11, active compounds read low 0.988 | locus YOR001W, strain rrp6, active compounds read low 0.923 | locus YOR061W, strain CKA2, active compounds read low 0.993 | locus YOR069W, strain VPS5, active compounds read low 0.998 | locus YOR070C, strain gyp1, active compounds read low 0.99 | locus YOR080W, strain dia2, active compounds read low 0.982 | locus YOR083W, strain WHI5, active compounds read low 1 | locus YOR106W, strain vam3, active compounds read low 0.965 | locus YOR136W, strain idh2, active compounds read low 0.98 | locus YOR144C, strain elg1, active compounds read low 0.995 | locus YOR184W, strain ser1, active compounds read low 0.939 | locus YOR231W, strain MKK1, active compounds read low 1.06 | locus YOR265W, strain rbl2, active compounds read low 0.992 | locus YOR270C, strain vph1, active compounds read low 0.943 | locus YOR290C, strain snf2, active compounds read low 1 | locus YOR316C, strain cot1, active compounds read low 0.973 | locus YPL051W, strain arl3, active compounds read low 0.993 | locus YPL055C, strain LGE1, active compounds read low 0.866 | locus YPL078C, strain atp4, active compounds read low 0.999 | locus YPL106C, strain sse1, active compounds read low 0.912 | locus YPL240C, strain hsp82, active compounds read low 0.984 | locus YPL241C, strain CIN2, active compounds read low 0.998 | locus YPL256C, strain CLN2, active compounds read low 1.05 | locus YPR119W, strain clb2, active compounds read low 0.98 | locus YPR141C, strain kar3, active compounds read low 0.965 | locus YPR163C, strain tif3, active compounds read low 0.985 | locus YPR167C, strain met16, active compounds read low 0.982

Source: PubChem BioAssay AID1159580 (chemical genetic matrix, 2015)
